Compound activity as filed in PubChem BioAssay.
The sample as a whole holds a higher share of hits than the screen did.
PKA kinase inh: inhibitors of human PKA kinase activity, primary screen, biochemical, ATP-depletion luminescence, Kemptide substrate; PKA Kemptide phosphorylation, Kinase-Glo ATP luminescence; inhibition, % at 6 µM; AID 524, 2006; cAMP-dependent protein kinase catalytic subunit alpha (Homo sapiens), P17612; actives 0.1% (n = 65,000);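 active means inhibition above the screen-wide mean inhibition plus 3 SD, cut at about 21% in these data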
DAT uptake mod: changed hDAT dopamine uptake under cocaine IC80, either direction, primary screen, cocaine antagonist project, cell-based, LLC-PK1 hDAT, [14C]-dopamine uptake, MLSMR; Sodium-dependent dopamine transporter (Homo sapiens), Q01959; LLC-PK1 hDAT cells, [14C]-dopamine uptake with cocaine IC80; actives deviate in either direction; B-score at 10 µM; actives 1.3% (n = 110,000); AID 449768, 2010;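 active means Z score or B-score, a plate-position-corrected score, falls beyond the plate's 99.7% confidence bounds, in either direction; inactive means both scores lie inside the 99.7% bounds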;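 further: scored against the spread of the other compound wells on the same plate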
ROCK2 blocker: inhibitors of human ROCK2 kinase, primary screen, biochemical, high-throughput, luminescence. actives 0.35% (n = 60,000). AID 604, 2007. inhibition, % at 6 µM. Rho-associated protein kinase 2 (Homo sapiens), O75116. purified ROCK2, Kinase-Glo ATP depletion luminescence;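 active means inhibition above the screen-wide mean inhibition plus 3 SD, cut at about 18% in these data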;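 further: plate controls were DMSO wells for no effect and Y-27632 control wells after no-enzyme background subtraction for full effect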
Target sequence (O75116 whole entry, looked up): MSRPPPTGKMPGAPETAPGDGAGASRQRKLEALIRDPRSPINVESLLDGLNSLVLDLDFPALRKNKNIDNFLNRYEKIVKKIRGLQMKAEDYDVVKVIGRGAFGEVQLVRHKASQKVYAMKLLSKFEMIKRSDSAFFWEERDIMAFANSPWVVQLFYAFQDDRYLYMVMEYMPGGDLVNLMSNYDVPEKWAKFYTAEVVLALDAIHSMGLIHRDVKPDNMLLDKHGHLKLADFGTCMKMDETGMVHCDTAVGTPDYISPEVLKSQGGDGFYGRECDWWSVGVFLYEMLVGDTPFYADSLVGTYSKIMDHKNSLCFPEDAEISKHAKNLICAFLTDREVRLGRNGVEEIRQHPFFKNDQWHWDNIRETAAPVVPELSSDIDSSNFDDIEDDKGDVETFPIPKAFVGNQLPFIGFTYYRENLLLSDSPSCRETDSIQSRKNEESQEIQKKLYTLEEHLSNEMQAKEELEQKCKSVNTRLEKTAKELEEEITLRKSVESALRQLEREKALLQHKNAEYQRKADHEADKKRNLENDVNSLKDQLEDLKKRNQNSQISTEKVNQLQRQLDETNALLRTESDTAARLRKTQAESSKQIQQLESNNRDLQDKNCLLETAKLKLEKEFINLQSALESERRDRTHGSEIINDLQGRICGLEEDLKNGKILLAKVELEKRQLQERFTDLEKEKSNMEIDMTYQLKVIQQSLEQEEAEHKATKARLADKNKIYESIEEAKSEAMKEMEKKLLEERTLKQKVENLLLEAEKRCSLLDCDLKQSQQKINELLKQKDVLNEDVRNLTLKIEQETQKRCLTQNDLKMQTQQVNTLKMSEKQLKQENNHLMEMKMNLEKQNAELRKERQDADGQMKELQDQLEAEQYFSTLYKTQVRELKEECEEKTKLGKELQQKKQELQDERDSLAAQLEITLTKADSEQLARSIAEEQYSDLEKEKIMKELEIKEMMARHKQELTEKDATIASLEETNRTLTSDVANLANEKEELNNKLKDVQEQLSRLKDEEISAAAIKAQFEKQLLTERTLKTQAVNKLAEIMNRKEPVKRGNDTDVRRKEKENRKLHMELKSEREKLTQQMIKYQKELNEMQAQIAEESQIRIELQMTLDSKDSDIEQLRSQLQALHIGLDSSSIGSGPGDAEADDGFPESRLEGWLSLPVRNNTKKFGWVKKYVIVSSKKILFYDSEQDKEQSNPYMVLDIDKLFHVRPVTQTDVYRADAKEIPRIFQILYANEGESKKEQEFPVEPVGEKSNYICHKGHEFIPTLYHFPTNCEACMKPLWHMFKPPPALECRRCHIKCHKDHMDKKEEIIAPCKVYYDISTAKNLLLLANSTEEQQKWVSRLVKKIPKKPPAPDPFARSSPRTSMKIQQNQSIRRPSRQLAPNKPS
D1 allo mod: D1 CRE-luciferase signal change, two-sided – cell-based, HEK293 D1, dopamine EC30, D1 allosteric modulator project, primary screen | D(1A) dopamine receptor (Homo sapiens), P21728 | dopamine EC30 potentiation; actives deviate in either direction | B-score at 10 µM | actives 5.9% (n = 58,000);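 active means luminescence count or its row- and column-corrected plate score outside the 99.7% band of the plate's sample wells, on either side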
The depositor's hits bear a star; . = no result given.

SMILES	PKA kinase inh	DAT uptake mod	ROCK2 blocker	D1 allo mod
CCC(=O)c1ccc(OCC(=O)Nc2nn3cnnc3s2)cc1	0.1	1.14	.	-0.0477
CCOC(=O)c1cccnc1SCC(=O)NCc1ccccc1	.	0.0731	.	.
COc1ccc(CNC(=O)C(=O)NCC2OCCN2S(=O)(=O)c2cccs2)cc1 (stereo not given)	.	-0.202	.	.
C=CCN1C(=O)C(Cc2ccc(OC)cc2)S/C1=N\N=C\c1cccs1 (stereo not given)	.	2.96*	.	.
C[C@@H](C(=O)N1CCNCC1)n1cc(CCCN=C(N)N)nn1	.	-0.151	.	.
Cc1ccc(NC(=O)OCCN2CCN(Cc3ccccc3)CCC2=O)cc1	.	0.0333	.	.
CCN(CC)c1ccc(C2CC(=O)Nc3cc(OC)c(OC)cc32)cc1 (stereo not given)	5.8	2.36*	.	0.0308
CC1(C)Cc2c(C#N)c(SCC(=O)c3ccccc3)nc(N3CCOCC3)c2CO1	7.7	1.16	8.9	-3.31*
N#Cc1c(N)oc(-c2ccco2)c1-c1ccco1	5.5	-0.111	6.1	18.6*
O=C(O)CCC(=O)N1CCN(c2nc(-c3ccccc3Cl)c3cc(Br)ccc3n2)CC1	.	2.98*	.	.
Cc1cc(C)n2cc(CSc3nnc(-c4ccccc4)o3)nc2n1	8.1	0.523	7.7	1.09
O=C(CCn1c(=O)sc2ccccc21)NCCN1CCOCC1	-6.5	-0.443	1.9	0.46
CCN(c1nc(N)c(C(=O)N=C(N)N)nc1Cl)C(C)C	.	-0.399	.	.
Cc1ccc(C(=O)N/C(=C\c2cccs2)C(=O)NCCCn2ccnc2)cc1C	.	0.354	.	.
CC(=O)c1ccc(NC(=O)Nc2cccc(Cl)c2)cc1	.	-3.89*	.	.
Cc1ccc(-c2nc(C#N)c(NCc3ccco3)o2)cc1	-7.9	-2.84*	-10.8	1.75
Cc1ccccc1C(=O)Nc1ccc2c(c1)OCO2	0.0	1.97	4.7	-4.3*
Cc1ccc(S(=O)(=O)N2CCCN(S(=O)(=O)c3ccc4ccccc4c3)CC2)cc1	.	-1.42	.	.
CN1CC=C2C(C#N)=C(N)C(C#N)(C#N)C(c3cccc(Cl)c3Cl)C2C1 (stereo not given)	9.7	-0.722	5.4	-4.68*
COc1cccc(NC(=O)CCSc2nnc3scc(-c4ccccc4)n23)c1	8.9	.	.	4.38*
COC(=O)c1ccccc1Nc1cc(C)nc2nc(C)nn12	6.5	.	3.5	0.42
CCn1nc(NC(=O)c2ccccn2)c2cc3cc(C)ccc3nc21	4.5	1.51	3.9	0.901
O=C(c1cc2ccccc2oc1=O)N1CCN(c2ncccn2)CC1	.	2.88*	.	.
COc1ccc(NC(C)=O)cc1NC(=O)CN1CCN(C(=O)c2ccco2)CC1	.	1.97	.	.
Cc1cccc(-n2ncc3c(NCc4cccnc4)ncnc32)c1	4.7	-0.0277	1.2	-5.06*
SMILES	PKA kinase inh	DAT uptake mod	ROCK2 blocker	D1 allo mod
O=C(Nc1cc(C(F)(F)F)ccc1N1CCCCC1)c1cccc([N+](=O)[O-])c1	.	0.414	.	.
Cc1cc(NC(=O)CSc2nc3c(c(=O)n2Cc2ccccc2)SC(C)C3)no1 (stereo not given)	3.5	0.0964	1.5	5.52*
COc1ccc(C2/C=C\CN(C(=O)NC(C)C)CC(=O)N2Cc2ccc(F)cc2)cc1 (stereo not given)	.	-0.0256	.	.
CC(=O)c1cccc(NC(=O)Nc2c(C)nn(C)c2C)c1	12.8	2.09*	5.2	2.07
O=C(COc1ccc(Cl)cc1Cl)N(Cc1ccco1)C1CCS(=O)(=O)C1 (stereo not given)	1.5	2.94*	-2.1	0.242
O=C1CSC(c2cn(-c3ccccc3)nc2-c2ccccc2)N1Cc1ccco1 (stereo not given)	1.5	-0.0485	1.7	1.21
CC(C)Cn1c(N)c(C(=O)COC(=O)c2cc(-c3ccccc3)nc3ccccc23)c(=O)n(C)c1=O	.	2.47*	.	.
CCCn1c(SCC(=O)N2c3ccccc3Sc3ccccc32)nc2c1c(=O)n(C)c(=O)n2C	5.5	1.24	3.9	0.148
Cc1ccc(SCc2[nH]nc3c2C2(CCSCC2)C(C#N)=C(N)O3)cc1	-3.1	-0.168	-2.0	.
CC(C)OC(=O)CSc1nnc(-c2ccco2)n1N	-0.1	.	-5.1	-3.12*
C=CC[n+]1c(-c2ccc(OC)c(OC)c2)csc1NNC(=O)Nc1ccccc1	.	0.00648	.	.
COc1ccc(CNC(=O)C(c2ccco2)N(C(=O)c2csnn2)c2cccc(C)c2C)cc1 (stereo not given)	.	0.296	.	.
